Experimental data published in article PMC7862700, “An all-to-all approach to the identification of sequence-specific readers for epigenetic DNA modifications on cytosine”.

Assays:
Test in all cases: DAPPL (digital affinity profiling via proximity ligation, sequencing); 10 mM Tris-HCl pH 7.5, 50 mM NaCl, 1 mM DTT, 4% glycerol, room temperature, 30 min; GST-TFs on glutathione beads, 16-mer random dsDNA library, 0.1% formaldehyde crosslink after washing; high values mean tight binding
Details in all cases: protein: recombinant; tags: N-terminal GST; dsDNA, one strand shown
FLI1 = molecular target: T1, FLI1 (Homo sapiens, UniProt Q01543 1-452)
T1 sequence: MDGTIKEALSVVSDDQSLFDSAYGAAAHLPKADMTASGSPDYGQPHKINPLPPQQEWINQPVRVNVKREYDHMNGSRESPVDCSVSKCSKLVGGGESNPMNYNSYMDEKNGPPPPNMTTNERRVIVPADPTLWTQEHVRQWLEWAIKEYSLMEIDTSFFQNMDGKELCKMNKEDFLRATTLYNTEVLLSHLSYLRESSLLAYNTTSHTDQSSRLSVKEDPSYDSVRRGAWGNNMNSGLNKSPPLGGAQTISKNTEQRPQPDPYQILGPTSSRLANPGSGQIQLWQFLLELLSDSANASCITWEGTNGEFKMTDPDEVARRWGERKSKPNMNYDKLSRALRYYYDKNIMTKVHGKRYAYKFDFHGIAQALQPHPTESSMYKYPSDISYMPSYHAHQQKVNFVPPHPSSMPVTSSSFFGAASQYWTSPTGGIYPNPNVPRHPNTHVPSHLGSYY
Outline: (§1)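 Each value of binding signal is a hexamer's read frequency for a factor divided by the same hexamer's frequency in the tag-only sample. Barcoded, bead-captured GST fusions of human transcription factors made in yeast were pooled with that sample and incubated with 200 nmole of a random double-stranded 16-mer DNA library in Tris/NaCl/DTT/glycerol buffer at room temperature for 30 min. Washing, 0.1% formaldehyde crosslinking, proximity ligation, PCR and Illumina NextSeq500 sequencing followed.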

ELK1 = molecular target: T2, ELK1 (Homo sapiens, UniProt P19419 1-428)
T2 sequence: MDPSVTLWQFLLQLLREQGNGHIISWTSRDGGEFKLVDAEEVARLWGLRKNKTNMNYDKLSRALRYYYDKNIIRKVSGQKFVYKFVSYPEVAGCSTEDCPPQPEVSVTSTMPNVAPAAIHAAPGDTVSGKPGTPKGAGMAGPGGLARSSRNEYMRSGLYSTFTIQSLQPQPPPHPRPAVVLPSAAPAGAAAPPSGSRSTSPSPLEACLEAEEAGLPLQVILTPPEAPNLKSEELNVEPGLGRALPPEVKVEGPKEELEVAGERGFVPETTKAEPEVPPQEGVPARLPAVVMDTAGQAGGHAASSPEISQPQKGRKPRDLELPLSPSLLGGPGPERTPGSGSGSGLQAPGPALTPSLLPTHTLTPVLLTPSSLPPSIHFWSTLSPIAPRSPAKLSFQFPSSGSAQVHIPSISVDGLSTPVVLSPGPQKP
Outline: as §1

GABPA = molecular target: T3, GABPA (Homo sapiens, UniProt Q06546 1-454)
T3 sequence: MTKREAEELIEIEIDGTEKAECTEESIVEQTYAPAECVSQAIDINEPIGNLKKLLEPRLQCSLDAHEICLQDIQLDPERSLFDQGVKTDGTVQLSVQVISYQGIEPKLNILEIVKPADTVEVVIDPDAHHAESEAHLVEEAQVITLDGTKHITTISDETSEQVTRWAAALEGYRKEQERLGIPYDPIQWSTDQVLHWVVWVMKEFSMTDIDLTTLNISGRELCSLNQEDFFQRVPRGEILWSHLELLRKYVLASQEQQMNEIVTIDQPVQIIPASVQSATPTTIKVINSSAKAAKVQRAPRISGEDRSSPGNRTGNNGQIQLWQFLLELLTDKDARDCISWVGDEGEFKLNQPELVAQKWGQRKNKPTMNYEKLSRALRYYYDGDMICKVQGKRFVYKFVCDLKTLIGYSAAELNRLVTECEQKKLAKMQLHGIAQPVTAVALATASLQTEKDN
Outline: as §1

ELF1 = ELF1 (Homo sapiens, UniProt P32519 1-619)
Chain of ELF1 (P32519 whole entry): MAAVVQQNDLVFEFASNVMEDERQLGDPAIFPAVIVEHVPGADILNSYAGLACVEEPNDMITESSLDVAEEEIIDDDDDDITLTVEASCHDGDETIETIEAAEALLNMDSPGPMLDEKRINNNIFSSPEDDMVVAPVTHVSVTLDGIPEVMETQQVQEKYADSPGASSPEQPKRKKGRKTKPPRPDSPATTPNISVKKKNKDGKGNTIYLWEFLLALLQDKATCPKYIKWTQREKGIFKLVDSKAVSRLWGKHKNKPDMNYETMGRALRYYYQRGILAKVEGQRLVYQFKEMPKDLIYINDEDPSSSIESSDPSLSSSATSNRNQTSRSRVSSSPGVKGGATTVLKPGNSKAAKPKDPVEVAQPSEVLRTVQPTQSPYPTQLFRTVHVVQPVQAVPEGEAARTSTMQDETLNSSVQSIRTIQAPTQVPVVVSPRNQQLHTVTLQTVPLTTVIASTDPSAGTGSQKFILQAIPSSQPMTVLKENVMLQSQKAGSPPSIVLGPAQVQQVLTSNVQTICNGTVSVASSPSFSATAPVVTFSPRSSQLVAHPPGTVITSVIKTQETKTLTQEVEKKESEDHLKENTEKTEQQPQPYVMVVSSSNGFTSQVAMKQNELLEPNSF
Outline: as §1

EHF = molecular target: T4, EHF (Homo sapiens, UniProt Q9NZC4 1-300)
T4 sequence: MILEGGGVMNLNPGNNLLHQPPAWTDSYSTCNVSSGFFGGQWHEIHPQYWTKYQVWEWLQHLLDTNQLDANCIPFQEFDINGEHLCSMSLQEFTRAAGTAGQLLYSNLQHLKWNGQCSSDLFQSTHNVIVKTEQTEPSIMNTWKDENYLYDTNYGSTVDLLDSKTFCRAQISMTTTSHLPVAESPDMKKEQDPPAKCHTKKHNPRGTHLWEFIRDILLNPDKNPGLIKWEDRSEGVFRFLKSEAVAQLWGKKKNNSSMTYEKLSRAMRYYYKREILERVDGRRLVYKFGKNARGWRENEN
Outline: as §1

SPI1 = SPI1 (Homo sapiens, UniProt P17947 1-270)
Outline: as §1

SPIB = SPIB (Homo sapiens, UniProt Q01892 1-262)
Chain of SPIB (Q01892 whole entry): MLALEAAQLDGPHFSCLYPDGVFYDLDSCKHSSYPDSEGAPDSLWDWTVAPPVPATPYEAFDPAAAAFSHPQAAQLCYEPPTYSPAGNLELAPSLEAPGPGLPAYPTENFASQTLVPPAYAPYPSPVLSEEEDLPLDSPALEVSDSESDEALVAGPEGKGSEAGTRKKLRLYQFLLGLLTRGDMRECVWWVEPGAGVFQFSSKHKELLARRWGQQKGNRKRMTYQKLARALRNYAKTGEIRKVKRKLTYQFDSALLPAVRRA
Outline: as §1

ELK3 = molecular target: T5, ELK3 (Homo sapiens, UniProt P41970 1-407)
T5 sequence: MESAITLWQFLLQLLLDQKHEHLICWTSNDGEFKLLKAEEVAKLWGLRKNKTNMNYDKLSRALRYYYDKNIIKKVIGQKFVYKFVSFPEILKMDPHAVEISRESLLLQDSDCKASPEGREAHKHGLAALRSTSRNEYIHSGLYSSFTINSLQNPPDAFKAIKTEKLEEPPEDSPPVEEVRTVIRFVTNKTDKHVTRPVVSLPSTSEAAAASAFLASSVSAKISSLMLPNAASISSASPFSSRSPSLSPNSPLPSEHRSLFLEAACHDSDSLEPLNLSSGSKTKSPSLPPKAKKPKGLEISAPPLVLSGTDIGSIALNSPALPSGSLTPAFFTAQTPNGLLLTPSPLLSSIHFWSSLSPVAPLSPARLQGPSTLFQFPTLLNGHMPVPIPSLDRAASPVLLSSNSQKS
Outline: as §1

FEV = molecular target: T6, FEV (Homo sapiens, UniProt Q99581 1-238)
T6 sequence: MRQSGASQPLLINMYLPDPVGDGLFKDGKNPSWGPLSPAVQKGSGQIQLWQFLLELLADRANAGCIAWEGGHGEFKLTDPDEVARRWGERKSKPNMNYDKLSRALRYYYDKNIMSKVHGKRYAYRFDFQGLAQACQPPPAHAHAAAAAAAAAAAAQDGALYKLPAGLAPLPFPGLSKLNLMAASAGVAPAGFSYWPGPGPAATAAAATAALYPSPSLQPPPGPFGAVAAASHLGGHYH
Outline: as §1

ETV5 = ETV5 (Homo sapiens, UniProt P41161 1-510)
Chain of ETV5 (P41161 whole entry): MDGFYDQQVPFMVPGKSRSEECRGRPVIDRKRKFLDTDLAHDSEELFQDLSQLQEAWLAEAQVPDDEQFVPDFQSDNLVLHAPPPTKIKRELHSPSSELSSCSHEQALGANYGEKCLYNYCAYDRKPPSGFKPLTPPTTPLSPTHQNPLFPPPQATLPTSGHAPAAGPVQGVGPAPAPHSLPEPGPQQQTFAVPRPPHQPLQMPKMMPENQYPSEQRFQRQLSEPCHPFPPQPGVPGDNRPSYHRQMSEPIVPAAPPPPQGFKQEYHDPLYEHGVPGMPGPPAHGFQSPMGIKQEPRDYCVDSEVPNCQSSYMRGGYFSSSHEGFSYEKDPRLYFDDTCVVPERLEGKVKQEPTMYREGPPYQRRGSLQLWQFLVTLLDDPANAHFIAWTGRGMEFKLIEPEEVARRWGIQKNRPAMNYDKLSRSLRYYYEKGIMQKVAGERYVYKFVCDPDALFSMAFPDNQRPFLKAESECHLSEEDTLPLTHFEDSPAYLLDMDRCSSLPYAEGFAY
Outline: as §1

SPIC = molecular target: T7, SPIC (Homo sapiens, UniProt Q8N5J4 1-248)
T7 sequence: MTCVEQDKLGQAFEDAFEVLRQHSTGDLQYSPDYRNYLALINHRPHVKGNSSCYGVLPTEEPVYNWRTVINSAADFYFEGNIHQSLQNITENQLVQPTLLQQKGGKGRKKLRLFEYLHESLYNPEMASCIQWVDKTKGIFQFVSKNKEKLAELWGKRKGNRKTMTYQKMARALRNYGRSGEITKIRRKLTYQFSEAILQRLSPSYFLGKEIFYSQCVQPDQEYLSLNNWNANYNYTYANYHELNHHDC
Outline: as §1

ELF4 = ELF4 (Homo sapiens, UniProt Q99607 1-663)
Chain of ELF4 (Q99607 whole entry): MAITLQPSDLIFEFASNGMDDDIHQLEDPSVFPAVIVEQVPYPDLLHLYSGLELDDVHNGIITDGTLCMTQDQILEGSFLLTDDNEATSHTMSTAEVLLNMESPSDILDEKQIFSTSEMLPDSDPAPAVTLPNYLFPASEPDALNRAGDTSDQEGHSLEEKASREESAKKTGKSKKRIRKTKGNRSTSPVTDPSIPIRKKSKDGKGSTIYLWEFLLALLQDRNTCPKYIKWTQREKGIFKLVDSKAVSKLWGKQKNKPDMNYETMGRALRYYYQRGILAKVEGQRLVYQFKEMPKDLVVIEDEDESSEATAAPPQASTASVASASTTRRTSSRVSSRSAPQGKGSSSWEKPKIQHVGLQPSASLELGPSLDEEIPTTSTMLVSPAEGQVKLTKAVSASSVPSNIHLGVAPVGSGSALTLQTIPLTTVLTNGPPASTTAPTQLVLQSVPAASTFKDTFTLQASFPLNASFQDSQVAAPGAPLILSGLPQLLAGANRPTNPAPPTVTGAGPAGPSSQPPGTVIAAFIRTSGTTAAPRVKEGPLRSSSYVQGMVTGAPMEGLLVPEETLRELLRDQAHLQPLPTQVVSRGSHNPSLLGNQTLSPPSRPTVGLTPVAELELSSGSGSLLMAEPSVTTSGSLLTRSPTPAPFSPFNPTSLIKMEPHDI
Outline: as §1

ELK4 = molecular target: T8, ELK4 (Homo sapiens, UniProt P28324-2 1-405)
T8 sequence: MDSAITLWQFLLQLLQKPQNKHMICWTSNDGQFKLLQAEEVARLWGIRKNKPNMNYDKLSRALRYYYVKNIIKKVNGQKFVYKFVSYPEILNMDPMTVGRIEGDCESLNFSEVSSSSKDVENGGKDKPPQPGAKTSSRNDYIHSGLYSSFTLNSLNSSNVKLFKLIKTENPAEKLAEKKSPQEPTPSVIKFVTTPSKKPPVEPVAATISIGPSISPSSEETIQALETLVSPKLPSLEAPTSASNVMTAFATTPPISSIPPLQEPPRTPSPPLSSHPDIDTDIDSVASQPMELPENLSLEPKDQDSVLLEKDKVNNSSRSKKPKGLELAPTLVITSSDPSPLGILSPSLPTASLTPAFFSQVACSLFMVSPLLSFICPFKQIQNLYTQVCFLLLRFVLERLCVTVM
Outline: as §1

ETV2 = molecular target: T9, ETV2 (Homo sapiens, UniProt O00321 1-342)
T9 sequence: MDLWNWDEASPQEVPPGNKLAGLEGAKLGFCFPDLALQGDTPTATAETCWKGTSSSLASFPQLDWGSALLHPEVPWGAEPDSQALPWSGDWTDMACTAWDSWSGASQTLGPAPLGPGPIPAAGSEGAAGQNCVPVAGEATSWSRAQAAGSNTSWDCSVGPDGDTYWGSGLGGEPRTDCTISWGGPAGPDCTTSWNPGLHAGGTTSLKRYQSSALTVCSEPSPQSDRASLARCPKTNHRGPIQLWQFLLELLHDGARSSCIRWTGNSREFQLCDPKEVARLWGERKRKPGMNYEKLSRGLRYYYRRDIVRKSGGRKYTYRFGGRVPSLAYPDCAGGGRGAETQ
Outline: as §1

ELF3 = molecular target: T10, ELF3 (Homo sapiens, UniProt P78545 1-371)
T10 sequence: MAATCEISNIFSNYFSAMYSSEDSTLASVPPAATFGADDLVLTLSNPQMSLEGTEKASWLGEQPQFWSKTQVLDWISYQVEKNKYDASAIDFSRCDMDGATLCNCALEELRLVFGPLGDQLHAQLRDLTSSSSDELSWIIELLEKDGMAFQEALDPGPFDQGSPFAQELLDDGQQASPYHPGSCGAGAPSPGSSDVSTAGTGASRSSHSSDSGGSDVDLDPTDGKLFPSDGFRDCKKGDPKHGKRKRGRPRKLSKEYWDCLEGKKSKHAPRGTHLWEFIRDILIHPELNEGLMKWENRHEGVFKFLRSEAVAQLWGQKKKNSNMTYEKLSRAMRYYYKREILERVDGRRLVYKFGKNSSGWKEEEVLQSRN
Outline: as §1

CRX = CRX (Homo sapiens, UniProt O43186 1-299)
Chain of CRX (O43186 whole entry): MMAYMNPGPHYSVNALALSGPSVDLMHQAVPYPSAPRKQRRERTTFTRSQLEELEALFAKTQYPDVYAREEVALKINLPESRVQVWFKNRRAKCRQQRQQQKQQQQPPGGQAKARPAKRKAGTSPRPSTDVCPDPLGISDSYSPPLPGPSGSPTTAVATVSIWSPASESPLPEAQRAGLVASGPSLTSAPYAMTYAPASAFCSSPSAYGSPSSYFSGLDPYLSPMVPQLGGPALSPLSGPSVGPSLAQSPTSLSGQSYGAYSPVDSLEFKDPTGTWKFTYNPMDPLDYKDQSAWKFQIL
Outline: as §1

ETV1 = ETV1 (Homo sapiens, UniProt P50549 1-477)
Chain of ETV1 (P50549 whole entry): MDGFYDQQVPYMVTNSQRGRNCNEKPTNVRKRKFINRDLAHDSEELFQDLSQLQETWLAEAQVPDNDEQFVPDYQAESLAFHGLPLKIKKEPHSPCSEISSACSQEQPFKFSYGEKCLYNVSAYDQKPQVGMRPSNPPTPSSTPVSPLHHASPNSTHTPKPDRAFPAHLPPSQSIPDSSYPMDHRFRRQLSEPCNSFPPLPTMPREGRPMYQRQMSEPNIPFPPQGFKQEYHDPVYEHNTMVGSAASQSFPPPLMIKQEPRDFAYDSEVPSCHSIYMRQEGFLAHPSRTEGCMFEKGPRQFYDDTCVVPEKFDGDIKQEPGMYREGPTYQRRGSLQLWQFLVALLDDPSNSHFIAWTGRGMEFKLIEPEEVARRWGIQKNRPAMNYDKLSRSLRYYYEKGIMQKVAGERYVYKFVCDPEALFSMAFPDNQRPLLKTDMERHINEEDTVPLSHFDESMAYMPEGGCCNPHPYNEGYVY
Outline: as §1

ERG = molecular target: T11, ERG (Homo sapiens, UniProt P11308 1-479)
T11 sequence: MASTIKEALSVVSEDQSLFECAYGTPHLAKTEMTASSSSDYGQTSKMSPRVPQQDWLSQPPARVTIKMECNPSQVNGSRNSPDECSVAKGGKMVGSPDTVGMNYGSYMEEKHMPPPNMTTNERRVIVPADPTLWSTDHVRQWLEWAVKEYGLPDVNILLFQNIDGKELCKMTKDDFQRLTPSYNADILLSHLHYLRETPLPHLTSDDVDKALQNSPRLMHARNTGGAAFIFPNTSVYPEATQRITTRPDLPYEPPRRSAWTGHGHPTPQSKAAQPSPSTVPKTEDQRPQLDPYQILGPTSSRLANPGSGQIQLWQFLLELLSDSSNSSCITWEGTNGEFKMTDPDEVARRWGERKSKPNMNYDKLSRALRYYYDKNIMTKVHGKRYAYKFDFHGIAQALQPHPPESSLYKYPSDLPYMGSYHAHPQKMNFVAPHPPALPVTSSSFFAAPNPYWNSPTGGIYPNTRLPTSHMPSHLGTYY
Outline: as §1

Row | Sequence | binding signal (FLI1) | binding signal (ELK1) | binding signal (GABPA) | binding signal (ELF1) | binding signal (EHF) | binding signal (SPI1) | binding signal (SPIB) | binding signal (ELK3) | binding signal (FEV) | binding signal (ETV5) | binding signal (SPIC) | binding signal (ELF4) | binding signal (ELK4) | binding signal (ETV2) | binding signal (ELF3) | binding signal (CRX) | binding signal (ETV1) | binding signal (ERG)
1 | TCAGCA | 1.08 fold enrichment (6-mer frequency, TF over GST control) | 1.02 fold enrichment (6-mer frequency, TF over GST control) | 1.06 fold enrichment (6-mer frequency, TF over GST control) | 1.04 fold enrichment (6-mer frequency, TF over GST control) | 1.09 fold enrichment (6-mer frequency, TF over GST control) | 1.02 fold enrichment (6-mer frequency, TF over GST control) | 1.01 fold enrichment (6-mer frequency, TF over GST control) | 1.07 fold enrichment (6-mer frequency, TF over GST control) | 1.02 fold enrichment (6-mer frequency, TF over GST control) | 1.05 fold enrichment (6-mer frequency, TF over GST control) | 1.1 fold enrichment (6-mer frequency, TF over GST control) | 1.1 fold enrichment (6-mer frequency, TF over GST control) | 1 fold enrichment (6-mer frequency, TF over GST control) | 1.04 fold enrichment (6-mer frequency, TF over GST control) | 1.08 fold enrichment (6-mer frequency, TF over GST control) | 1.01 fold enrichment (6-mer frequency, TF over GST control) | 1.11 fold enrichment (6-mer frequency, TF over GST control) | 
2 | TACGGA | 1.26 fold enrichment (6-mer frequency, TF over GST control) | 1.25 fold enrichment (6-mer frequency, TF over GST control) | 1.21 fold enrichment (6-mer frequency, TF over GST control) | 1.3 fold enrichment (6-mer frequency, TF over GST control) | 1.45 fold enrichment (6-mer frequency, TF over GST control) | 1.56 fold enrichment (6-mer frequency, TF over GST control) | 1.48 fold enrichment (6-mer frequency, TF over GST control) | 1.43 fold enrichment (6-mer frequency, TF over GST control) | 1.26 fold enrichment (6-mer frequency, TF over GST control) | 1.34 fold enrichment (6-mer frequency, TF over GST control) | 1.21 fold enrichment (6-mer frequency, TF over GST control) | 1.25 fold enrichment (6-mer frequency, TF over GST control) | 1.15 fold enrichment (6-mer frequency, TF over GST control) | 1.42 fold enrichment (6-mer frequency, TF over GST control) | 1.42 fold enrichment (6-mer frequency, TF over GST control) | 1 fold enrichment (6-mer frequency, TF over GST control) | 1.39 fold enrichment (6-mer frequency, TF over GST control) | 1.37 fold enrichment (6-mer frequency, TF over GST control)
